Compound activity (PubChem BioAssay)
Hits are enriched below; roughly 2.2% of the tested compounds scored in any of these assays.
MEKK2wt PB1 HTS = raises or lowers MEK5 binding to wildtype human MEKK2 PB1 domain; Q9Y2U5; binding response (% of control), % at 10 µM; bead flow cytometry, Alexa488-MEK5 binding to MEKK2 WT; actives lie on both sides; 290,000 compounds, 1.1% hits; in the data active means binding response below about 67% or above about 130%
VLA-4 inh = inhibition in a human VLA-4 binding assay; P13612; VLA-4 expressing cells, ligand binding flow cytometry; inhibition, % (about 7 µM as worked out from the volumes in the protocol); 330,000 compounds, 0.2% hits; in the data active means inhibition above about 50%
Target sequence (P13612 whole entry, looked up): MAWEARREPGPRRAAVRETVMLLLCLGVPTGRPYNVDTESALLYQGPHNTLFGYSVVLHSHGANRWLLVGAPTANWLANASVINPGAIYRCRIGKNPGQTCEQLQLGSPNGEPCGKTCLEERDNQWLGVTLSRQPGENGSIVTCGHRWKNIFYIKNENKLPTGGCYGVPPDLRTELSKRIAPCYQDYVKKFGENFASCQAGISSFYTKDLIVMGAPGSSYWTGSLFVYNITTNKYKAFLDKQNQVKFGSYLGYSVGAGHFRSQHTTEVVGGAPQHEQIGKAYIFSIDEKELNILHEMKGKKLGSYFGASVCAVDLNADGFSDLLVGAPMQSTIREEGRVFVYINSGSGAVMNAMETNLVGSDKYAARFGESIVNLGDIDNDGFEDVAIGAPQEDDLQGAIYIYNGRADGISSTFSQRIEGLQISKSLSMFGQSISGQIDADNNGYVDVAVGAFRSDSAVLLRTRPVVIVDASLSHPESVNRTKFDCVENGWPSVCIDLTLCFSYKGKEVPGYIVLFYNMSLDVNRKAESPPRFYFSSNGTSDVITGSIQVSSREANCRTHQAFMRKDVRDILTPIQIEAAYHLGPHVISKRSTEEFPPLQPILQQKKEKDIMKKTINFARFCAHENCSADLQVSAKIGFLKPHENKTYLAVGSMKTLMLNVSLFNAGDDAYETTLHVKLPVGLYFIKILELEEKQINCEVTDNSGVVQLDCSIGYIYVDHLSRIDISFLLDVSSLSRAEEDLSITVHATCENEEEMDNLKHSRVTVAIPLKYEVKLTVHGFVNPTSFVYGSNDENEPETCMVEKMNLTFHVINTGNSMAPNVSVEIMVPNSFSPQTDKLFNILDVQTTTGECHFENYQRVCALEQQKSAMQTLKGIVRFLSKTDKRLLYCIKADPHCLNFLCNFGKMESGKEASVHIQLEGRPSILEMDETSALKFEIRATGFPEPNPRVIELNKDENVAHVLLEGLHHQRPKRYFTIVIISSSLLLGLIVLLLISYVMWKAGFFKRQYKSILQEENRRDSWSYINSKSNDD
MEKK2mut PB1 HTS = signal of MEK5 binding to mutant human MEKK2 PB1 domain. percent response, % at 10 µM. bead flow cytometry, Alexa488-MEK5 binding to MEKK2 mutant. 290,000 compounds, 0.35% hits; in the data active means percent response above about 24%, passing the limit was not always enough
MEKK3 PB1 HTS = MEKK3-MEK5 PB1 interaction, increase or decrease; bead-based flow cytometry, Alexa488-MEK5 binding to MEKK3; actives lie on both sides; 0 = blocked by unlabeled MEK5, 100 = vehicle; Q99759; binding response (% of control), % at 10 µM; 290,000 compounds, 1.4% hits;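 active means binding response more than 3 SD above or below the average of its plate-row segment, actives on both sides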;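 further: Alexa488 bead fluorescence after subtracting the streptavidin-only scavenger bead signal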
MEKK2wt confirm = raises or lowers MEK5 binding to wildtype human MEKK2, retest. shares compounds with MEKK3 PB1 HTS. bead flow cytometry, Alexa488-MEK5 binding to MEKK2 WT; actives lie on both sides. binding response (% of control), % at 10 µM. 5,900 compounds, 2.4% hits; in the data active means binding response below about 16% or above about 210%; inactive means in between
MEKK2mut confirm = signal of MEK5 binding to mutant human MEKK2, retest; shares compounds with MEKK3 PB1 HTS; bead flow cytometry, Alexa488-MEK5 binding to MEKK2 mutant; percent response, % at 10 µM; 5,900 compounds, 2% hits; AID 1893; in the data active means percent response mostly above about 71%, no sharp cut-off; inactive means mostly below about 38%;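 further: higher means compound restores mutant binding toward wildtype level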
MEKK3-MEK5 inh = confirmation of inhibitors of MEK5 binding to human MEKK3; shares compounds with MEKK3 PB1 HTS; bead flow cytometry, Alexa488-MEK5 binding to MEKK3; stronger effect = lower value; binding response (% of control), % at 10 µM; 5,900 compounds, 1.8% hits; AID 1894;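 active means binding response below 72% of control, or above a set upper limit, though filed actives all read lower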;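 further: 100% = DMSO only wells and 0% = binding blocked by excess unlabeled MEK5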
The depositor's hits bear a star; / = not tested or not shown; [ ] = dose if it differs, or a comment.

SMILES	MEKK2wt PB1 HTS	VLA-4 inh	MEKK2mut PB1 HTS	MEKK3 PB1 HTS	MEKK2wt confirm	MEKK2mut confirm	MEKK3-MEK5 inh
COc1ccc(C(CNC(=O)c2oc3ccc(C)cc3c2C)N2CCCCC2)cc1 (configuration not stated)	125.0	-6.8	9.0	105.0	/	/	/
O=C(CSc1ccc(C(F)(F)F)cc1[N+](=O)[O-])Nc1ccc2ccccc2c1	106.0	26.0	0.0	194.0*	96.0	-6.0	99.0
CCCCCCCCCCOC(=O)Cn1c(COc2ccccc2C)[n+](C)c2ccccc21	293.0*	14.1	141.0*	115.0	254.0*	150.0*	111.0
C#CCOCCOCCOCCNc1nc(N2CCN(C(=O)[C@H]([C@@H](C)CC)n3cc([C@@H](N)CO)nn3)CC2)nc(N2CCN(C(=O)[C@H](Cc3cc4ccccc4[nH]3)n3cc([C@@H](N)Cc4ccc(O)cc4)nn3)CC2)n1	155.0*	10.7	4.0	100.0	231.0*	114.0*	107.0
COCCN(C)Cc1cn(-c2ccc(F)cc2F)nc1-c1ccccc1C	102.0	14.0	3.0	100.0	/	/	/
CC(C(=O)Nc1ccc(F)cc1Cl)N1CCN(S(=O)(=O)c2cccs2)CC1 (configuration not stated)	/	2.8	/	/	/	/	/
O=C1COc2ccc(C(=O)CSc3nc4ccccc4c(=O)n3-c3ccc(Cl)c(Cl)c3)cc2N1	113.0	15.2	0.0	136.0*	37.0	-26.0	72.0
COC(=O)C(NC(=O)c1ccccc1)(Nc1cc(C)cc(C)n1)C(F)(F)F (configuration not stated)	92.0	-16.7	6.0	126.0*	104.0	1.0	101.0
COc1cc(C(=O)NCC(=O)N/N=C/c2ccc(OC(=O)c3ccco3)cc2)cc(OC)c1OC	94.0	-17.1	-1.0	101.0	/	/	/
Cc1cc(C)cc(NC(=O)CSc2nc(CSc3ccc(Cl)cc3)cc(=O)[nH]2)c1	86.0	-10.1	-12.0	91.0	/	/	/
CCCNS(=O)(=O)c1ccc(OCC(=O)N2CCOCC2)cc1	88.0	-6.7	-5.0	69.0*[inhibitor]	99.0	-2.0	101.0
COc1ccc(/C=N/NC(=O)CCn2cnc(-c3ccccc3)c2-c2ccccc2)cc1OC	98.0	3.3	0.0	64.0*[inhibitor]	75.0	-15.0	72.0
COc1ccccc1N1CCN(S(=O)(=O)c2ccccc2F)CC1	63.0	2.9	-21.0	45.0*[inhibitor]	106.0	6.0	102.0
CC(=O)c1cccc(N(C(=O)CNC(=O)c2ccco2)C(C(=O)NCC2CCCO2)c2ccccc2)c1 (configuration not stated)	109.0	7.0	7.0	104.0	/	/	/
O=C1CCC(C(=O)O)N1 (configuration not stated)	102.0	23.8	0.0	101.0	/	/	/
COc1ccc(/C=C2\SC(N3CCc4ccccc4C3)=NC2=O)cc1	103.0	-5.6	1.0	131.0*	95.0	-10.0	99.0
Cc1ccccc1OCCNc1cc(N2CCNCC2)ccc1[N+](=O)[O-]	162.0*	20.4	35.0	110.0	167.0	34.0	104.0
COc1ccc(-c2c(C)n([O-])c3c([n+]2=O)CCCCC3)cc1	104.0	-16.0	-1.0	135.0*	103.0	2.0	102.0
O=C(NCCN1CCCCCC1)C1CCN(S(=O)(=O)N2CCOCC2)CC1	131.0	18.2	39.0*	107.0	139.0	27.0	112.0
O=C(Nc1cccc(S(=O)(=O)N2CCCCC2)c1)c1cc([N+](=O)[O-])ccc1N1CCOCC1	/	0.0	/	/	/	/	/
CC(C)(C)SCCNC(=O)c1ccc(Cl)c([N+](=O)[O-])c1	97.0	1.2	-3.0	97.0	/	/	/
CC(=O)c1cn(CC(=O)Nc2ccccc2F)c2ccccc12	103.0	23.5	-1.0	101.0	/	/	/
CN1CCN(c2cc3c(c4c2[nH]c2ccccc24)C(=O)CC(C)(C)C3)CC1	159.0*	21.8	36.0*	115.0	147.0	44.0	105.0
CCCn1c(SCC(=O)NCCCN2CCCC2=O)nc2ccccc2c1=O	/	0.8	/	/	/	/	/
N#CC(C#N)=C1C=CC=CN1/C(=C\c1ccco1)C(=O)c1ccc(Cl)cc1	98.0	16.9	0.0	102.0	/	/	/
SMILES	MEKK2wt PB1 HTS	VLA-4 inh	MEKK2mut PB1 HTS	MEKK3 PB1 HTS	MEKK2wt confirm	MEKK2mut confirm	MEKK3-MEK5 inh
COc1ccc(-c2nn(-c3ccccc3C)cc2CNCCc2cnc[nH]2)cc1F	149.0*	2.6	-6.0	112.0	161.0	22.0	105.0
CC[C@H](C)NC(=O)CCCCCn1c(=S)[nH]c2c([nH]c3ccc(OC)cc32)c1=O	118.0	-8.4	5.0	138.0*	97.0	-3.0	102.0
CCC[C@H]1NC(=O)[C@H](C)N(C)C(=O)C(C)(C)C(=O)C(C)NC(=O)[C@H](Cc2ccc(OC)cc2)N(C)C(=O)[C@H](C(C)C)N(C)C(=O)CNC(=O)[C@H](CC(C)C)N(C)C(=O)CNC(=O)[C@H]([C@@H](C)CC)OC(=O)[C@H]1C (some centres not stated)	/	29.9	/	/	/	/	/
Cc1c(C)c2ccc(OC(C)C(=O)NCCc3c[nH]c4ccccc34)cc2oc1=O (configuration not stated)	101.0	3.7	0.0	99.0	/	/	/
CCN(CC)S(=O)(=O)c1cc(C(=O)OCC(=O)Nc2c(F)cccc2F)ccc1F	93.0	1.3	-1.0	95.0	/	/	/
Cn1nnc2ccccc2c1=O	129.0	7.6	7.0	141.0*	100.0	-2.0	98.0
Cn1nc(C(C)(C)C)c([N+](=O)[O-])c1C(=O)NCCO	100.0	2.1	-3.0	95.0	/	/	/
COc1ccccc1-n1cnnc1SC(C)C(=O)NCC1CCCO1 (configuration not stated)	/	-2.4	/	/	/	/	/
C=CCNC(=O)CSc1nnc(C(CC)N(C)C)n1C1CCCCC1 (configuration not stated)	80.0	-5.4	-18.0	80.0	/	/	/
C[C@H](NC(=O)c1nc[nH]c1C(=O)N1CCN(c2ccccc2)CC1)C(=O)OC(C)(C)C	92.0	7.7	-3.0	79.0*[inhibitor]	96.0	-2.0	101.0
Cn1cc(C(=O)Nc2ccc(Cl)c(Cl)c2)cn1	/	16.5	/	/	/	/	/
Nc1ccc2nc(-c3cccc(-c4nc5ccc(N)cc5[nH]4)n3)[nH]c2c1	77.0	-9.8	-13.0	79.0*[inhibitor]	96.0	-2.0	77.0
CCOc1ccc(N2C(N)=NC(N)=NC2(C)C)cc1	107.0	9.5	15.0	111.0	/	/	/
N=c1n(CC(=O)c2ccc(Br)s2)c2ccccc2n1Cc1ccccc1	158.0*	13.7	39.0	102.0	145.0	11.0	100.0
COc1cc2c(cc1OC)C(c1cccs1)N(C(=S)NC(C)C)CC2 (configuration not stated)	92.0	19.3	-4.0	101.0	/	/	/
Cc1ccccc1-c1nn(-c2ccc(F)cc2F)cc1CNCCN(C)C	150.0*	6.9	23.0	86.0	144.0	30.0	106.0
Fc1ccccc1Cn1c2[n+](c3ccc(C(F)(F)F)cc31)CCCCC2	97.0	2.8	-2.0	102.0	/	/	/
COCCNc1ccc([N+](=O)[O-])cc1C(=O)Nc1cccc(C)n1	100.0	-7.2	1.0	102.0	/	/	/
CCCCCCN(C(=O)CCl)c1ccccc1	48.0	20.1	-44.0	41.0*[inhibitor]	94.0	-3.0	99.0
O=C1CCN(C(=O)Nc2ccccc2Cl)N1	57.0	11.8	-24.0	48.0*[inhibitor]	104.0	3.0	105.0
